Screens (PubChem BioAssay)
TDP1 cell noCPT: qHTS for Inhibitors of human tyrosyl-DNA phosphodiesterase 1 (TDP1): qHTS in cells in absence of CPT; DT40 Tdp1-/- hTDP1 cells, no CPT, ATP luminescence, 48 h; Potency, µM (doses to about 46.2 µM), for the others: top-dose activity change, negative = growth inhibition, most hits filed as inhibitors; 15% of 420,000 active; note: potency is the fitted concentration of half-maximal effect; nearly all actives have a fitted effect of over 55% in size
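A cellular qHTS used chicken DT40 cells lacking endogenous Tdp1 but carrying stably transfected human TDP1. Compounds were applied without camptothecin, and cell growth kinetics were judged by ATP-dependent luminescence after ≥48 hr.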
TDP1 cell CPT: DT40-hTDP1 cell growth loss with CPT. chicken DT40 Tdp1-/-;hTDP1 cells + 20 nM CPT, ATP luminescence, 48 h. Potency, µM (doses to about 46.2 µM), inactives show top-dose activity change, negative = growth inhibition, hits mostly inhibitors. 12% of 420,000 active. AID 686979; note: potency is the fitted concentration of half-maximal effect; nearly all actives have a fitted effect of over 55% in size
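Chicken DT40 Tdp1-/- cells complemented with human TDP1, 400 cells/well, exposed to compounds plus 20 nM camptothecin for at least 48 h at 37 C; viability read as ATP content by CellTiter-Glo luminescence.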
IL-1B inflam inh: inflammasome signaling inhibition, IL-1 beta readout; THP-1 LPS/ATP IL-1B secretion, AlphaLISA, 16 h; active compounds read low; activity change, % at 57.5 µM; 4.7% of 360,000 active; in the data active = activity change below about -50%; inconclusive = mostly about -30% to -49%
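Secreted IL-1B measured by AlphaLISA bead assay after 16 h compound exposure of THP-1 cells; compounds (final up to 57.5 uM) added 1 h before LPS (250 ng/mL) and ATP (1.25 mM) stimulation; lower signal means less secretion.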
HT1080 IDH1KD tx: toxicity to HT-1080 IDH1 knockdown cells (counter line). HT-1080 IDH1 knockdown viability, ATP luminescence, 48 h. Potency, µM (highest dose often 46.1 µM), for the others: top-dose activity, negative = toxicity, hits mostly cytotoxic. 2% of 360,000 active;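 note: potency is the fitted concentration of half-maximal effect; 0% = DMSO wells and -100% = cell-free medium wells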
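After a 2 h attachment period, IDH1KD HT-1080 cells took pin-transferred compound for 48 h at 37 °C; ATP-based luminescence after 10 min room-temperature reagent incubation reported viability.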
HT1080NT lethal: kills 2HG-producing HT-1080-NT fibrosarcoma cells. HT-1080-NT fibrosarcoma viability, CellTiter-Glo ATP luminescence, 48 h. Potency, µM (series often up to 46.1 µM), for inactives: top-dose activity, negative = less viability, most hits filed as cytotoxic. 1.6% of 360,000 active;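 note: NT is the 2HG producing partner of a matched IDH1 knockdown line; potency is the fitted concentration of half-maximal effect; 0% = DMSO-treated cells and -100% = media-only wells without cells; nearly all actives have a fitted effect of over 55% in size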
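Luminescent CellTiter-Glo readout after 48 hours of compound exposure at 37 degrees C defined viability of HT-1080-NT cells. Activity was normalized to DMSO wells and cell-free media wells; concentration-response curves were fitted and assigned curve classes.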
Active calls of the source: *; [ ] = dose if it differs, or a comment. Most compounds without a hit are left out; they make up all but 19% or so of the library. Unless noted, calls come from the whole dose curve; as a rule, active = well fitted curve in the direction sought with a large enough effect; inconclusive = small, poorly fitted or top-dose-only effect, or another doubt; inactive = no such curve, though single readings can be large; an effect the other way counts as inactive or inconclusive. Unless noted, % is set by controls: 0 for no effect and ±100 for the full control effect.

What do the screens show for `O=S(=O)(c1ccccc1)c1nc(-c2ccco2)oc1SCc1ccc(F)cc1`?
TDP1 cell noCPT: inconclusive; TDP1 cell CPT: -17%

What do the screens show for `CC(Oc1ccc(C#N)cc1)C(=O)N1CC=C(c2ccccc2)CC1` (stereo unspecified)?
TDP1 cell noCPT: inconclusive; TDP1 cell CPT: inconclusive; IL-1B inflam inh: -61*; HT1080 IDH1KD tx: inconclusive; HT1080NT lethal: inconclusive

How did C=CCn1c(O)c(N=Nc2ccccc2)c2ccccc21 do in these assays?
TDP1 cell noCPT: inconclusive; TDP1 cell CPT: inconclusive; IL-1B inflam inh: 9; HT1080 IDH1KD tx: 11%; HT1080NT lethal: -5%

What do the screens show for `CC1CCCCC1NC(=O)C1CC(=O)N(Cc2ccccc2)C1` (stereo unspecified)?
TDP1 cell noCPT: 12µM*; TDP1 cell CPT: 13µM*; IL-1B inflam inh: 34; HT1080 IDH1KD tx: 10%; HT1080NT lethal: 8%

What do the screens show for `Cc1cc(C)c(C(=O)OCC(=O)Nc2cccc(S(=O)(=O)N3CCCCC3)c2)c(C)c1`?
TDP1 cell noCPT: inconclusive; TDP1 cell CPT: inconclusive; IL-1B inflam inh: inconclusive; HT1080 IDH1KD tx: -5%; HT1080NT lethal: -2%

How did O=C(CN1C(=O)c2ccccc2S1(=O)=O)Nc1ccc([N+](=O)[O-])cc1 do in these assays?
TDP1 cell noCPT: 5%; TDP1 cell CPT: -14%; IL-1B inflam inh: -5; HT1080 IDH1KD tx: -7%; HT1080NT lethal: -2%

Results for CCCn1c2ccc(F)cc2c2nnc(NN)nc21 ?
TDP1 cell noCPT: inconclusive; TDP1 cell CPT: inconclusive; IL-1B inflam inh: 7; HT1080 IDH1KD tx: -23%; HT1080NT lethal: -6%

Results for CCOC(=O)c1ccc(NC(=O)Cc2coc3cc(C)cc(C)c23)cc1 ?
TDP1 cell noCPT: 18µM*; TDP1 cell CPT: inconclusive

Results for O=C(Cc1ccccc1)Nc1c(C(=O)N2CCN(c3ccc(F)cc3)CC2)oc2ccccc12 ?
TDP1 cell noCPT: 26µM*; TDP1 cell CPT: 16µM*

What do the screens show for `CN1CCN(c2ccccc2/C=N/NC(=O)c2cccnc2)CC1`?
TDP1 cell noCPT: 2%; TDP1 cell CPT: -1%; IL-1B inflam inh: 7; HT1080 IDH1KD tx: 17%; HT1080NT lethal: inconclusive

What do the screens show for `Cc1cccc(N=Nc2c(N)n[nH]c2-c2ccc(Cl)cc2)c1`?
TDP1 cell noCPT: inconclusive; TDP1 cell CPT: inconclusive; IL-1B inflam inh: -54*; HT1080 IDH1KD tx: inconclusive; HT1080NT lethal: inconclusive

How did COc1ccc(CNC(=O)c2cnn(-c3ccccc3)c2-n2cccc2)cc1OC do in these assays?
TDP1 cell noCPT: 18µM*; TDP1 cell CPT: inconclusive

How did CCOc1ccc(-c2c(C)nn3c(C)c(C(=O)NCc4cccc(OC)c4)cnc23)cc1OCC do in these assays?
TDP1 cell noCPT: inconclusive; TDP1 cell CPT: 9.2µM*

Results for CC1(c2ccc(OC(F)F)cc2)NC(=O)N(CC(=O)N2c3ccccc3NC(=O)C2(C)C)C1=O (stereo unspecified) ?
TDP1 cell noCPT: -14%; TDP1 cell CPT: -24%; IL-1B inflam inh: 18; HT1080 IDH1KD tx: -7%; HT1080NT lethal: -14%

Results for Nc1cc2ccncc2c2ccccc12 ?
TDP1 cell noCPT: 10µM*; TDP1 cell CPT: inconclusive; IL-1B inflam inh: inconclusive; HT1080 IDH1KD tx: 0%; HT1080NT lethal: -7%

How did C[C@H](CO)N1C[C@H](C)[C@@H](CN(C)S(=O)(=O)c2ccccc2)Oc2c(NC(=O)C3CCCCC3)cccc2C1=O do in these assays?
TDP1 cell noCPT: 23µM*; TDP1 cell CPT: inconclusive; IL-1B inflam inh: 13; HT1080 IDH1KD tx: -7%; HT1080NT lethal: -3%

What do the screens show for `Cc1csc(N2CCCC2c2nc3cc(Cl)c(N4CCCCC4)cc3n2CCCO)n1` (stereo unspecified)?
TDP1 cell noCPT: 16µM*; TDP1 cell CPT: inconclusive; IL-1B inflam inh: -16; HT1080 IDH1KD tx: -16%; HT1080NT lethal: -3%

What do the screens show for `Cc1ccc(Cn2c(C3CCCN3c3nc(-c4ccc(F)cc4)cs3)nc3cc(C(=O)NCCCO)ccc32)cc1` (stereo unspecified)?
TDP1 cell noCPT: inconclusive; TDP1 cell CPT: 21µM*; IL-1B inflam inh: 1; HT1080 IDH1KD tx: inconclusive; HT1080NT lethal: inconclusive

Results for Cc1ccc(-c2nc(CS(=O)CC(=O)NCc3ccc4c(c3)OCO4)c(C)o2)cc1 (stereo unspecified) ?
TDP1 cell noCPT: 16µM*; TDP1 cell CPT: inconclusive; IL-1B inflam inh: -12; HT1080 IDH1KD tx: -5%; HT1080NT lethal: -1%

How did CC(=O)N(O)c1ccc(/C=C2\C=Cc3ccccc32)cc1 do in these assays?
TDP1 cell noCPT: 3.2µM*; TDP1 cell CPT: 1.4µM*

How did CCC(C)(C)C1CCc2[nH]nc(C(=O)NCCNC(=O)OC(C)(C)C)c2C1 (stereo unspecified) do in these assays?
TDP1 cell noCPT: inconclusive; TDP1 cell CPT: inconclusive; IL-1B inflam inh: -2; HT1080 IDH1KD tx: -17%; HT1080NT lethal: -3%

What do the screens show for `NC(=O)[C@@H]1CCCNc2c(I)cc([N+](=O)[O-])cc2C(=O)N[C@@H](CO)C(=O)NCC(=O)N1`?
TDP1 cell noCPT: 2%; TDP1 cell CPT: 14%; IL-1B inflam inh: 7; HT1080 IDH1KD tx: 13%; HT1080NT lethal: 11%

How did COc1ccc(C2=C(Nc3ccc(Br)c(C)c3)c3ccccc3C2=O)cc1 do in these assays?
TDP1 cell noCPT: 12µM*; TDP1 cell CPT: 7.3µM*

Results for O=C(CSc1ncccc1C(=O)Oc1ccccc1Cl)Nc1ccc(C(F)(F)F)cc1Cl ?
TDP1 cell noCPT: 23µM*; TDP1 cell CPT: inconclusive

How did O=C(NNc1ccccc1[N+](=O)[O-])Nc1ccc(F)cc1 do in these assays?
TDP1 cell noCPT: -52%; TDP1 cell CPT: inconclusive; IL-1B inflam inh: -3; HT1080 IDH1KD tx: -8%; HT1080NT lethal: -10%

How did NC1=NC(=O)C(Cc2ccc(OC(F)(F)F)cc2)S1 (stereo unspecified) do in these assays?
TDP1 cell noCPT: 5%; TDP1 cell CPT: -16%; IL-1B inflam inh: -10; HT1080 IDH1KD tx: 1%; HT1080NT lethal: 1%

What do the screens show for `CN(C)c1ccc(/C=C2/NC(=O)NC2=O)cc1`?
TDP1 cell noCPT: inconclusive; TDP1 cell CPT: -18%; IL-1B inflam inh: -7; HT1080 IDH1KD tx: 2%; HT1080NT lethal: -2%

How did CCS(=O)(=O)N1Cc2ccccc2CC1C(=O)NCCc1c[nH]c2ccccc12 (stereo unspecified) do in these assays?
TDP1 cell noCPT: 4%; TDP1 cell CPT: 0%; IL-1B inflam inh: 16; HT1080 IDH1KD tx: 0%; HT1080NT lethal: 0%

Results for Cn1c(=O)c2c(c3ccccc31)OC(=O)CC2c1cccc(F)c1 (stereo unspecified) ?
TDP1 cell noCPT: -6%; TDP1 cell CPT: 2%
